According to paper PMC5540273 (PLoS ONE, 2017):

Assays:
Settings in all cases: concentration: 1 μM, replicates: in singlicate; n = 1
QSK = test system: QSK
RAF1 = test system: RAF1
RET = test system: RET
RIOK1 = test system: RIOK1
RIOK2 = test system: RIOK2
RIOK3 = test system: RIOK3
RIPK1 = test system: RIPK1
RIPK2 = test system: RIPK2
RIPK4 = test system: RIPK4
RIPK5 = test system: RIPK5
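Also: KINOMEscan kinase panel screen.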

Row | Structure (SMILES) | %Inh (QSK) [%] | %Inh (RAF1) [%] | %Inh (RET) [%] | %Inh (RIOK1) [%] | %Inh (RIOK2) [%] | %Inh (RIOK3) [%] | %Inh (RIPK1) [%] | %Inh (RIPK2) [%] | %Inh (RIPK4) [%] | %Inh (RIPK5) [%]
1 | Fc1cc(Cl)ccc1Nc1ccnc2cc(I)ccc12 [GW551191] | 37 | 10 | 53 | 31 | 0 | 19 | 0 | 67 | 12 | 0
2 | Cc1ccc(NC(=O)Nc2cc(C(C)(C)C)nn2-c2ccccc2)cc1 [GSK1014915] | 13 | 89 | 46 | 18 | 0 | 0 | 9 | 6 | 12 | 0
3 | Cc1csc(-c2nc(Nc3ccncc3)c3ccccc3n2)n1 [GW869640] | 35 | 0 | 0 | 38 | 39 | 1 | 0 | 52 | 44 | 34
4 | CC(C)(C)c1ccc(C(=O)Nc2cn3cc(Cl)ccc3n2)cc1 | 3 | 0 | 0 | 25 | 0 | 0 | 0 | 5 | 0 | 0
5 | Nc1nc(-c2nccs2)c(-c2ccnc3ccccc23)s1 [GW693542] | 0 | 15 | 37 | 24 | 6 | 38 | 0 | 14 | 5 | 0
6 | CS(=O)(=O)c1ccc(-c2c(-c3ncn[nH]3)sc(N3CCOCC3)c2C#N)cc1 | 0 | 0 | 5 | 0 | 0 | 0 | 6 | 0 | 0 | 18
7 | Nc1ncnc2[nH]c(-c3ccccc3)nc12 [AH5015] | 0 | 42 | 0 | 0 | 4 | 0 | 16 | 6 | 17 | 8
8 | CCCc1ccc(S(=O)(=O)NC2CCN(c3ccnc(Nc4ccc(F)cc4)n3)C2)cc1 (stereo not drawn) [GSK1379715] | 0 | 15 | 16 | 3 | 0 | 0 | 0 | 0 | 10 | 0
9 | Cn1cncc1-c1ccc2ncnc(Nc3ccc(OCc4ccccc4)cc3)c2c1 [GW320571] | 16 | 13 | 0 | 32 | 26 | 15 | 18 | 93.1 | 0 | 0
10 | Cl.c1ccc(-c2n[nH]cc2-c2ccnc(-c3ccc(CN4CCOCC4)cc3)c2)nc1 [GW776245] | 0 | 37 | 0 | 19 | 0 | 20 | 11 | 36 | 0 | 0
11 | COc1cc2ncn(-c3cc(OCC4CCCO4)c(C(N)=O)s3)c2cc1OC (stereo not drawn) [GSK204607] | 0 | 0 | 0 | 77 | 0 | 94.5 | 5 | 7 | 0 | 0
12 | COc1ccc(C2=C(Nc3cccc(C(=O)O)c3)C(=O)NC2=O)cc1 [SB-390765] | 27 | 11 | 3 | 13 | 18 | 0 | 0 | 0 | 18 | 31
13 | COc1ccc(Nc2nccc(NCCNC(=O)Nc3ccccc3F)n2)cc1 [GSK1379901] | 3 | 20 | 17 | 40 | 0 | 39 | 33 | 22 | 11 | 6
14 | Cc1c(Cn2ccn3c(=O)cc(N4CCOCC4)nc23)cccc1C(F)(F)F [GSK2289044] | 3 | 5 | 8 | 3 | 34 | 5 | 9 | 10 | 0 | 0
15 | CCn1c(-c2cccnc2O)nc2cnccc21 [SB-736715] | 0 | 0 | 5 | 6 | 0 | 0 | 0 | 0 | 21 | 0
